Assay outcomes (PubChem BioAssay)
USP30 block: human USP30 deubiquitinase inhibition; AID 1645860; 5.3% of 47,000 active; inhibition, % at 25 µM; Q70CQ3; purified USP30, Ub-rhodamine cleavage fluorescence
USP28 block: blocks human USP28 ubiquitin-rhodamine cleavage | purified USP28, Ub-rhodamine cleavage fluorescence, 30 min | inhibition, % at 25 µM | 3% of 47,000 active | AID 1645857
USP17 block: inhibitors of human USP17 deubiquitinase; A8MUK1; purified USP17, Ub-rhodamine cleavage fluorescence, 3 h; inhibition, % at 50 µM; 6.5% of 47,000 active
Starred values were filed as active, the others as inactive; i = inactive; x = no result shown. Shown are actives, neighbours in structure and some others; about 11% of the full set was active somewhere. Cut-off read from the data, not from the text of the source: active = inhibition above about 30%; inactive = the rest.

SMILES	USP30 block	USP28 block	USP17 block
CCOc1ccc(S(=O)(=O)N2CC(c3nc(C)no3)C2)cc1	10	0	11
COc1ccc(CNC(=O)c2cccc(S(=O)(=O)Nc3ccc(F)cc3)c2)cc1	5	14	4
Cc1ccc(NC(=O)Cn2cccc2-c2nnc(C3CC3)o2)cc1C	1	-2	-1
CC(=O)Nc1ccc(S(=O)(=O)N2CC[C@@H]3CN(C(=O)c4ccccc4)[C@@H]3C2)cc1	-22	-12	-11
O=c1c(Nc2cccc(F)c2)nc2ccncc2n1Cc1ccccc1	24	-3	67*
CCN(C(=O)c1cc2c(Cl)nc3ccccc3c2s1)c1ccccc1F	71*	19	15
Cc1cccc(OCC(=O)N(c2nc3ccccc3s2)c2ccccc2C)c1	11	-2	2
O=C(C(Sc1ccccc1)c1ccccc1)N1CCN(c2cccc(C(F)(F)F)c2)CC1 (stereo not drawn)	31*	23	x
NC(=O)c1ccc[nH]1	7	-9	-4
Cc1cc(-c2noc(-c3cccnc3)n2)c2ccccc2n1	0	0	40*
O=C(COc1nsnc1N1CCOCC1)Nc1ccc(F)c(F)c1	57*	13	3
O=C(NC1CCCCC1)c1nc(Cn2cnc3ccccc3c2=O)no1	0	-1	14
OC(c1ccc2c(c1)OCO2)c1ncc(-c2ccc3ccccc3c2)[nH]1 (stereo not drawn)	-30	-2	1
CCN1CCCC1CN(Cc1cc2cc(C)ccc2[nH]c1=O)C(=O)Nc1cccc(Cl)c1 (stereo not drawn)	12	-3	3
Cc1ccc(CNC(=O)c2nc(-c3cn(-c4ccccc4)nc3C)no2)cc1	25	21	13
O=C(Cn1c(=O)n(-c2ccccc2)c(=O)c2ccc(C(=O)NCc3ccc4c(c3)OCO4)cc21)NCCC1=CCCCC1	56*	41*	33*
Cc1c(OCc2ccccc2)noc1C1CCN(C(=O)CCN)CC1	7	41*	-19
CC(=O)c1oc2nc(-c3ccccc3)cc(-c3cccs3)c2c1N	-370	-94	-44
Cc1ccn2c(=O)c(NC(=O)COc3ccc(Cl)cc3)c(C)nc2c1	18	14	9
C=C1CCC[C@]2(C)C[C@H]3OC(=O)C(CNCCc4ccc(F)cc4)[C@H]3CC12 (stereo partly drawn)	26	-11	-13
COc1ccc(CC(=O)N2CCn3cnnc3C2)cc1Cl	-24	0	-3
O=C(c1nc(-c2ccc3cc[nH]c3c2)no1)N1CCN(c2ccc(F)cc2)CC1	-21	0	-4
Cc1ccc(C)c(NC(=O)Cn2c(=O)cc(-c3nc(C)no3)c3ccccc32)c1	29	12	18
Cc1ccc(NC(=O)Cn2cc(S(=O)(=O)N3CCCCC3)ccc2=O)cc1	44*	20	12
Cc1cc(N2CCCC2)n2nc(CN3CCN(c4ccccn4)CC3)nc2n1	-2	-4	-7
SMILES	USP30 block	USP28 block	USP17 block
O=C(Cn1cc(S(=O)(=O)Cc2cccc(F)c2)c2ccccc21)N1CCCCC1	1	0	-2
O=C(NCCc1ccccc1Cl)c1oc(=O)c2ccccc2c1-c1ccccc1	44*	29	19
CN1CCN(C2CCOCC2)CC1c1ccccc1 (stereo not drawn)	-12	-1	-1
O=S1(=O)CCN(CC2CCCO2)c2c(F)nc(N3CCOCC3)c(F)c21 (stereo not drawn)	-5	-7	3
Cc1cc(OCC(=O)Nc2ccccc2F)nc(N2CCCCCC2)n1	0	3	-2
O=C(COC(=O)C(Cc1ccccc1)NC(=O)c1ccccc1)NCc1ccc2c(c1)OCO2 (stereo not drawn)	10	2	47*
Cc1ccccc1NC(=O)CC1C(=O)N(CC2CCCO2)c2nc3ccccc3n21 (stereo not drawn)	-10	-6	-8
CCc1nc(Sc2ccc3ccccc3c2)c2oc3ccccc3c2n1	52*	5	51*
NS(=O)(=O)c1ccc(NC(=O)c2sccc2Oc2ccc(F)cc2[N+](=O)[O-])cc1	61*	32*	55*
Cc1cc(Cl)ccc1OCC(=O)Nc1ccccc1	-3	-6	14
Cc1ccc(C(=O)CCC(=O)Nc2ccc(F)c(Cl)c2)cc1	i	-200	-149
CCN1C(=O)c2cccnc2Sc2cc(NC(=O)CCc3ccc(OC)cc3)ccc21	-78	12	-11
CCC(=O)C1(C)OC1C(C)CC(C)C1OC(=O)CC2(O)CC=C(C)C(O2)/C(C)=C/CCCC(O[C@H]2C[C@@H](OC(N)=O)[C@H](O)[C@@H](C)O2)/C=C/C(C)C(O)C1C (stereo partly drawn)	-4	5	14
Cc1nnc(C(=O)Nc2cccc(C(=O)NCCN3CCCCCC3)c2)s1	i	-149	-107
N#Cc1ccc(NC(=O)COC(=O)C(Cc2c[nH]c3ccccc23)NC(=O)c2ccc(F)cc2)cc1 (stereo not drawn)	0	6	22
Cc1ccc(S(=O)(=O)NCCn2ccc3ccccc32)cc1	-139	-38	-31
